Test results from PubChem BioAssay (NCI).
The panel holds about 79,000 compounds, 15% with a hit somewhere; the sample as a whole holds those more often. The source made the active and inactive calls. Rule as the data show it: active = growth inhibition above about 70%; inactive = the rest.

Columns and labels:
[1] = NCI Yeast Anticancer Drug Screen. Data for the rad52 strain (AID 147);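 also: 0% = growth of vehicle-treated control cultures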; conditions: S. cerevisiae rad52 mutant growth inhibition, stronger effect = higher value
Procedure, shortened: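 Compounds are applied to a genetically defined yeast strain lacking normal DNA damage repair, and inhibition of growth is expressed relative to cultures given vehicle only.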

[2] = NCI Yeast Anticancer Drug Screen. Data for the wt1 strain (AID 149);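 also: 0% = growth of vehicle-treated wt1 cultures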; conditions: S. cerevisiae wt1 strain (SPY 50644) growth inhibition, stronger effect = higher value
Procedure, shortened: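 Each compound is tested on wt1 yeast and the loss of growth versus vehicle gives the inhibition value.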

[3] = NCI Yeast Anticancer Drug Screen. Data for the rad50EPP+ strain (AID 151);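 also: 0% = growth of vehicle-treated control cultures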; conditions: S. cerevisiae rad50 mutant strain, stronger effect = higher value
Procedure, shortened: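 Compounds were applied to the rad50EPP+ yeast strain, which bears a defined DNA repair alteration, and growth inhibition was determined relative to vehicle-treated cultures.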

[4] = NCI Yeast Anticancer Drug Screen. Data for the mgt1 strain (AID 153); conditions: S. cerevisiae mgt1 mutant growth inhibition, stronger effect = higher value
Procedure, shortened: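 Strain: mgt1 yeast, one of a set carrying defined DNA damage repair or cell cycle control alterations. Compound-treated growth compared with vehicle.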

[5] = NCI Yeast Anticancer Drug Screen. Data for the rad50 strain (AID 155);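 also: 0% = growth of vehicle-only cultures of the same strain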; conditions: S. cerevisiae rad50 strain growth inhibition, stronger effect = higher value
Procedure, shortened: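 Vehicle-treated cultures provide the reference for the growth inhibition reported for compound-exposed, repair-deficient yeast.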

[6] = NCI Yeast Anticancer Drug Screen. Data for the mec2-1 strain (AID 157); conditions: S. cerevisiae mec2-1 strain, stronger effect = higher value
Procedure, shortened: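 Strain: mec2-1 (DNA repair/cell cycle alteration). Compound exposure, then growth measured; inhibition expressed relative to vehicle.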

[7] = NCI Yeast Anticancer Drug Screen. Data for the rad14 strain (AID 159);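 also: 0% = growth of vehicle-treated control cultures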; conditions: S. cerevisiae rad14 strain growth inhibition, stronger effect = higher value
Procedure, shortened: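 Inhibition of growth is reported for a repair-deficient yeast mutant following compound treatment, calculated relative to cultures that received vehicle.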

[8] = NCI Yeast Anticancer Drug Screen. Data for the sgs1 mgt1 strain (AID 161);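 also: 0% = growth of cultures given vehicle only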; conditions: S. cerevisiae sgs1 mgt1 strain, stronger effect = higher value
Procedure, shortened: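 Test agents were incubated with a DNA-repair-mutant yeast strain. Growth was then read and compared against vehicle-treated controls.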

[9] = NCI Yeast Anticancer Drug Screen. Data for the CLN2oe strain (AID 163);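 also: 0% = growth of vehicle-only control cultures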; conditions: S. cerevisiae CLN2oe strain, stronger effect = higher value
Procedure, shortened: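 Growth of a genetically modified yeast strain is measured after compound exposure and compared with cultures given vehicle alone.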

[10] = NCI Yeast Anticancer Drug Screen. Data for the cln2 rad14 strain (AID 165);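 also: 0% = growth equal to vehicle treated cultures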; conditions: S. cerevisiae cln2 rad14 strain, stronger effect = higher value
Procedure, shortened: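 Compounds are applied to the cln2 rad14 yeast strain, and growth is then compared with that of vehicle-treated cultures to give inhibition.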

[11] = NCI Yeast Anticancer Drug Screen. Data for the bub3 strain (AID 167); conditions: S. cerevisiae bub3 mutant strain, stronger effect = higher value
Procedure, shortened: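 Mutant yeast screening strain plus compound; vehicle-treated cultures serve as the 0% inhibition reference.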

[12] = NCI Yeast Anticancer Drug Screen. Data for the mlh1 strain (AID 171);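 also: 0% = growth of vehicle-treated control cultures of the same strain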; conditions: S. cerevisiae mlh1 strain growth inhibition, stronger effect = higher value
Procedure, shortened: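 Growth of the mutant yeast strain after compound exposure, expressed as inhibition relative to vehicle-only controls.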

[13] = NCI Yeast Anticancer Drug Screen. Data for the sgs1 strain (AID 173);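 also: 0% = growth of vehicle-only control cultures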; conditions: S. cerevisiae sgs1 mutant, stronger effect = higher value
Procedure, shortened: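 Growth of a yeast strain bearing a defined genetic alteration is measured after compound treatment. Inhibition is expressed relative to vehicle-only controls.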

[14] = NCI Yeast Anticancer Drug Screen. Data for the mlh1 rad18 strain (AID 175); conditions: S. cerevisiae mlh1 rad18 strain growth inhibition, stronger effect = higher value
Procedure, shortened: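 Read-out is yeast growth inhibition, calculated against vehicle-only controls. The compound was applied to a strain engineered with DNA damage repair alterations.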

[15] = NCI Yeast Anticancer Drug Screen. Data for the rad18 strain (AID 177); conditions: S. cerevisiae rad18 mutant growth inhibition, stronger effect = higher value
Procedure, shortened: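 Growth of the mutant yeast strain after compound exposure, normalised to vehicle-only cultures.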

[16] = NCI Yeast Anticancer Drug Screen. Data for the wt2 strain (AID 169); conditions: S. cerevisiae wt2 strain growth inhibition, stronger effect = higher value
Procedure, shortened: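 This strain belongs to a panel of yeast strains with defined genetic alterations in DNA damage repair or cell cycle control. Compounds are applied, and growth inhibition is measured against vehicle-treated cultures.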

[17] = at 5.0 µM (retest, dose inferred, filed as 0.5)
[18] = at 50.0 µM (retest, dose inferred, filed as 5.0)

Measured: growth inhibition

O=C1OC(OC/C(Br)=C(\Br)COC2OC(=O)C(Cl)=C2Cl)C(Cl)=C1Cl (stereo unspecified)
inactive: [1]; at 1.2 µM 0% | [1]; at 3.7 µM 2% | [1]; at 11.0 µM 3% | [1]; at 33.0 µM 5% | [1]; at 100.0 µM 15% | [2]; at 1.2 µM 0% | [2]; at 3.7 µM 0% | [2]; at 11.0 µM 2% | [2]; at 33.0 µM 8% | [2]; at 100.0 µM 18% | [3]; at 1.2 µM -1% | [3]; at 3.7 µM 1% | [3]; at 11.0 µM 3% | [3]; at 33.0 µM 6% | [3]; at 100.0 µM 16% | [4]; at 1.2 µM -5% | [4]; at 3.7 µM -1% | [4]; at 11.0 µM 2% | [4]; at 33.0 µM 3% | [4]; at 100.0 µM 9% | [5]; at 1.2 µM 0% | [5]; at 3.7 µM 1% | [5]; [17] 37% | [5]; at 11.0 µM 0% | [5]; at 33.0 µM 7% | [5]; at 100.0 µM 15% | [6]; at 1.2 µM -2% | [6]; at 3.7 µM 2% | [6]; [17] 20% | [6]; at 11.0 µM 5% | [6]; at 33.0 µM 13% | [6]; at 100.0 µM 26% | [7]; at 1.2 µM 1% | [7]; at 3.7 µM 2% | [7]; at 11.0 µM 4% | [7]; at 33.0 µM 9% | [7]; at 100.0 µM 16% | [8]; [17] 39% | [9]; at 1.2 µM -2% | [9]; at 3.7 µM -1% | [9]; at 11.0 µM 2% | [9]; at 33.0 µM 9% | [9]; at 100.0 µM 14% | [10]; [17] 17% | [10]; at 50.0 µM 57.6% | [11]; at 1.2 µM 0% | [11]; at 3.7 µM -2% | [11]; [17] 13% | [11]; at 11.0 µM -4% | [11]; at 33.0 µM 1% | [11]; at 100.0 µM 16% | [12]; at 1.2 µM -1% | [12]; at 3.7 µM 0% | [12]; at 11.0 µM 2% | [12]; at 33.0 µM 4% | [12]; at 100.0 µM 12% | [13]; at 1.2 µM -1% | [13]; at 3.7 µM 0% | [13]; at 11.0 µM 0% | [13]; at 33.0 µM 6% | [13]; at 100.0 µM 20% | [14]; [17] 53% | [15]; at 1.2 µM 1% | [15]; at 3.7 µM 3% | [15]; at 11.0 µM 9% | [15]; at 33.0 µM 24% | [15]; at 100.0 µM 60%
active: [5]; [18] 91% | [5]; at 50.0 µM 98.7% | [6]; [18] 98% | [6]; at 50.0 µM 96.1% | [8]; [18] 99% | [8]; at 50.0 µM 93.1% | [10]; [18] 96% | [11]; [18] 93% | [11]; at 50.0 µM 93.6% | [14]; [18] 96% | [14]; at 50.0 µM 94.3%

CCCCCCCCCCCC1N=C(N)NC(CCCO)=C1C(=O)OC (stereo unspecified)
inactive: [1]; at 1.2 µM 5% | [2]; at 1.2 µM 15% | [3]; at 1.2 µM 32% | [4]; at 1.2 µM 46% | [5]; at 1.2 µM 28% | [5]; [17] 28% | [6]; at 1.2 µM 12% | [6]; [17] 7% | [8]; [17] 65% | [9]; at 1.2 µM 16% | [10]; [17] 21% | [11]; at 1.2 µM 11% | [11]; [17] 6% | [16]; at 1.2 µM 16% | [12]; at 1.2 µM 6% | [14]; [17] 53% | [15]; at 1.2 µM 67%
active: [1]; at 3.7 µM 99% | [1]; at 11.0 µM 99% | [1]; at 33.0 µM 99% | [1]; at 100.0 µM 99% | [2]; at 3.7 µM 99% | [2]; at 11.0 µM 99% | [2]; at 33.0 µM 99% | [2]; at 100.0 µM 99% | [3]; at 3.7 µM 81% | [3]; at 11.0 µM 99% | [3]; at 33.0 µM 99% | [3]; at 100.0 µM 98% | [4]; at 3.7 µM 99% | [4]; at 11.0 µM 100% | [4]; at 33.0 µM 99% | [4]; at 100.0 µM 99% | [5]; at 3.7 µM 99% | [5]; at 11.0 µM 99% | [5]; at 33.0 µM 99% | [5]; [18] 100% | [5]; at 50.0 µM 89.2% | [5]; at 100.0 µM 99% | [6]; at 3.7 µM 99% | [6]; at 11.0 µM 99% | [6]; at 33.0 µM 99% | [6]; [18] 99% | [6]; at 50.0 µM 91.8% | [6]; at 100.0 µM 99% | [7]; at 1.2 µM 72% | [7]; at 3.7 µM 99% | [7]; at 11.0 µM 99% | [7]; at 33.0 µM 99% | [7]; at 100.0 µM 99% | [8]; [18] 99% | [8]; at 50.0 µM 88.4% | [9]; at 3.7 µM 99% | [9]; at 11.0 µM 99% | [9]; at 33.0 µM 99% | [9]; at 100.0 µM 99% | [10]; [18] 100% | [10]; at 50.0 µM 90.8% | [11]; at 3.7 µM 99% | [11]; at 11.0 µM 99% | [11]; at 33.0 µM 98% | [11]; [18] 99% | [11]; at 50.0 µM 91.5% | [11]; at 100.0 µM 98% | [16]; at 3.7 µM 99% | [16]; at 11.0 µM 99% | [16]; at 33.0 µM 99% | [16]; at 100.0 µM 99% | [12]; at 3.7 µM 99% | [12]; at 11.0 µM 99% | [12]; at 33.0 µM 99% | [12]; at 100.0 µM 98% | [14]; [18] 99% | [14]; at 50.0 µM 85.5% | [15]; at 3.7 µM 99% | [15]; at 11.0 µM 99% | [15]; at 33.0 µM 99% | [15]; at 100.0 µM 98%
